Reference: PubChem BioAssay AID1851 (National Center for Advancing Translational Sciences (NCATS), 2009)
Out of some 16,000 compounds screened, about 4,000 (25%) were called active. Inconclusive results (about 26%) are left out. Not all results are given here. Unmarked numbers belong to inactive results. The call rests on the fitted dose curve; in most records, active means well fitted curve in the direction sought with a large enough effect; inconclusive means small, poorly fitted or top-dose-only effect, or effect the other way; inactive means no such curve, though single readings can be large or run the other way.
On the % scale 0 is the no-effect control and ±100 the full control effect.

Each compound was assayed against Cytochrome P450 2C9 (Homo sapiens) (UniProt P11712) (assay: Cytochrome panel assay with activity outcomes). Conditions: recombinant CYP, pro-luciferin dealkylation, luminescence, p450-cyp2c9; series mostly up to 57.1 µM; activity, negative = inhibition: at the top concentration.
Chain of Cytochrome P450 2C9 (Homo sapiens) (P11712 whole entry, looked up): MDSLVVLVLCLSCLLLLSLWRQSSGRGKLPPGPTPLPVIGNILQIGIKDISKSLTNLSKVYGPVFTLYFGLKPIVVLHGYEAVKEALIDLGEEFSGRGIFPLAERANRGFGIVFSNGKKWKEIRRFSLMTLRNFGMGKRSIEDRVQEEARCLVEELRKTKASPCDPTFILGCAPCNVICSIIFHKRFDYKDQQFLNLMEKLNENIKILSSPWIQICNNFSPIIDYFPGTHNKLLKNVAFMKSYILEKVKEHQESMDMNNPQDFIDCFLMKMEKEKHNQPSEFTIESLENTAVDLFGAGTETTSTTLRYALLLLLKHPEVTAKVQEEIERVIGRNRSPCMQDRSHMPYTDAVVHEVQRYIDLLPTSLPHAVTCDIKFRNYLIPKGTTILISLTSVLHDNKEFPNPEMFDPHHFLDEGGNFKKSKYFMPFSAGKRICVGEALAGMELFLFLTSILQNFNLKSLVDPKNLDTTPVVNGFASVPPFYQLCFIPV
`C=C1C=C(Br)C2(OCCCO2)[C@H]2OC12` (stereo partly drawn) showed an activity, negative = inhibition of 13.6% [at 11.4 µM].
With `O=C(Nc1nnc(SCc2ccc(Cl)cc2Cl)s1)C1COc2ccccc2O1` (stereo not drawn) the AC50 was 7.08 µM (active).
In the case of `Cc1cc(NC(=O)C2CCCC2)n(-c2nc3ccccc3[nH]2)n1`, the AC50 is reported as 3.98 µM (active).
With `O=C(c1cc(Cl)c(=O)n(Cc2ccc(Cl)cc2)c1)N1CCOCC1` the “activity, negative = inhibition” value was -22.2%.
With `Cc1ccccc1CSc1nccn1-c1ccccc1` the AC50 was 7.08 µM (active).
For `O=C(COC(=O)c1cccnc1Nc1cccc(C(F)(F)F)c1)NCc1ccc2c(c1)OCO2`, the AC50 was 3.55 µM (active).
For `Cc1ccc(CONC(=O)/N=C/N(C)C)cc1`, the “activity, negative = inhibition” value was -7.04%.
With `C=CC1=C(C)C2=Cc3c(C=C)c(C)c4[n]3[Sn+2][n]3c(c(C)c(CCC(=O)O)c3=CC3=NC(=C4)C(C)=C3CCC(=O)O)=CC1=N2` the “activity, negative = inhibition” value was -7.28%.
`Cc1[nH]c(N)nc(=S)c1CCC(=O)O` showed an activity, negative = inhibition of 2.61% [at 11.4 µM].
In the case of `Cc1nc2cnc(N(C)C)nc2n(Cc2cccs2)c1=O`, the “activity, negative = inhibition” value is reported as -0.28%.
In the case of `CN1CCN(c2cc(-c3ccc(N(C)C)cc3)ncn2)CC1`, the activity, negative = inhibition is reported as 14.3% [at 2.29 µM].
In the case of `COc1ccc(CC(=O)NC(=S)Nc2ccc(S(=O)(=O)NC(C)(C)C)cc2)cc1`, the AC50 is reported as 8.91 µM (active).
With `CN[C@@H]1NC(=O)c2ccccc2N1Cc1ccc(F)cc1` the activity, negative = inhibition was 4.34% [at 11.4 µM].
In the case of `Cn1cccc1C(=O)N1CCC[C@@]2(CCN(c3ccccc3)C2)C1`, the “activity, negative = inhibition” value is reported as -11.1%.
Compound `COc1cc(/C=C\C(=O)N2CCC=CC2=O)cc(OC)c1OC` has an activity, negative = inhibition of 17.9% [at 25.6 µM].
With `C[N+]1(C)CCc2cc3c(cc2[C@@H]1[C@@H]1C(=O)Oc2c1ccc1c2OCO1)OCO3` the AC50 was “inactive”.
In the case of `COc1ccc(Oc2ncc3nc(-c4cc(F)cc(F)c4)c(=O)n(C)c3n2)cc1`, the “activity, negative = inhibition” value is reported as -7.05%.
`COc1cccc(-c2ccc3ncnc(NC4CCNCC4)c3c2)c1` was tested, and the “activity, negative = inhibition” value was 19.4% [at 2.29 µM].
With `CNc1ncncc1-c1ccccc1OC` the activity, negative = inhibition was 6.03% [at 2.29 µM].
With `CCOc1cccc(NC(=O)CSc2nc(C)c3c(c2C#N)CCCC3)c1` the “activity, negative = inhibition” value was -7.91%.
In the case of `CN1CCCC2(CCN(C(=O)c3cccn3C)CC2)C1`, the “activity, negative = inhibition” value is reported as 9.11%.
For `COc1ccc(/C=N/NC(=O)C2CCN(c3ncc(C(F)(F)F)cc3Cl)CC2)cc1`, the “activity, negative = inhibition” value was -9.1%.
In the case of `CCC(=O)NC(=S)N1CCN(c2ccc([N+](=O)[O-])cc2Cl)CC1`, the “activity, negative = inhibition” value is reported as -29.7%.
For `COC(=O)c1ccccc1NS(=O)(=O)c1ccc2c3c(cccc13)C(=O)N2`, the AC50 was 0.178 µM (active).
With `Cc1cnc(C(=O)OCC(=O)NC(C)C)cn1` the “activity, negative = inhibition” value was 0.966%.
With `c1ccc(C(CCN2CC3CCC(CC3)C2)c2ccccc2)cc1` the activity, negative = inhibition was 8.36% [at 11.4 µM].
In the case of `CN(C)C(=O)c1ccc(-c2cncnc2NC2CCNCC2)cc1`, the “activity, negative = inhibition” value is reported as 15.8% [at 2.29 µM].
In the case of `CC(C)(C)c1ccc(CN(Cc2ccco2)Cc2nnnn2C2CCCC2)cc1`, the AC50 is reported as 3.55 µM (active).
For `Cc1ccc(-c2cc(C(F)F)n3ncc(C(=O)Nc4c(C)nn(Cc5c(Cl)cccc5Cl)c4C)c3n2)cc1`, the AC50 was 1 µM (active).
In the case of `Cc1oc(=O)c(NC(=O)c2ccccc2)cc1C(=O)c1ccccc1`, the AC50 is reported as 12.6 µM (active).
With `Clc1ccc(Sc2ccc(/C=N/n3cnnc3)o2)cc1` the AC50 was 7.94 µM (active).
With `CCOCC(=O)Nc1cc(C(=O)Nc2ccccc2)ccc1Cl` the AC50 was 5.62 µM (active).
With `O=C(Nc1ccc([N+](=O)[O-])cc1Cl)c1cc(Cl)ccc1O` the AC50 was 0.631 µM (active).
In the case of `Cc1c(C(=O)Nc2cccc(C(F)(F)F)c2)oc2ccc(S(=O)(=O)N3CCOCC3)cc12`, the AC50 is reported as 1.41 µM (active).
Compound `CC(=O)OC[C@H]1O[C@@H](ON=C(C)C)[C@H](OC(C)=O)[C@@H](OC(C)=O)[C@H]1OC(C)=O` has an activity, negative = inhibition of 6.05% [at 11.4 µM].
For `CN(C)c1ncc2nc(-c3ccc(Cl)cc3)c(=O)n(Cc3ccc(F)cc3)c2n1`, the “activity, negative = inhibition” value was -15%.
`CC(C)(C)c1ccccc1OCCN1CCCC1` was tested, and the “activity, negative = inhibition” value was 8.57%.
Work on `CC(C)C(O)(C(C)C)C(C)C` yielded an activity, negative = inhibition of -0.763% [at 11.4 µM].
`CC(C)(N=NC(C)(C)C(=N)N)C(=N)N` gave an activity, negative = inhibition of 0.959% [at 11.4 µM].
With `COc1cccc(-c2ccc3ncnc(N4CCOCC4)c3c2)c1` the activity, negative = inhibition was -6.77% [at 2.29 µM].
For `COc1ccc(C(=O)N2CCC3(CC2)CN(C(=O)NC(C)C)C3)cc1`, the “activity, negative = inhibition” value was -3.69%.
For `O=c1onc2n1-c1cc(Br)ccc1OC2`, the “activity, negative = inhibition” value was -8.5%.
Work on `CN(C)CCCc1c2ccccc2nc2ccc(Cl)cc12` yielded an activity, negative = inhibition of 11.6% [at 11.4 µM].
With `CCOC(=O)CSc1nnc(NC(=O)c2cccc(S(=O)(=O)N3CCCCCC3)c2)s1` the AC50 was 1 µM (active).
`COc1ccc(CNc2ccnc(-c3ccccc3OC)n2)c(OC)c1` gave an activity, negative = inhibition of 14.7% [at 2.29 µM].
In the case of `COc1ccccc1OCCOc1ccc(/C=C2/C(=N)N3OC(C)=CC3=NC2=O)cc1OC`, the “activity, negative = inhibition” value is reported as -12.8%.
For `COc1cccc(NC(=O)COC(=O)c2c3c(nc4ccccc24)CCC(C)C3)c1` (stereo not drawn), the AC50 was 11.2 µM (active).
In the case of `O=S(=O)(c1ccc(Cl)s1)N1CCc2ccccc2C1`, the AC50 is reported as 28.2 µM (active).
